For some of these results: Entries with a potency or affinity are not part of this list.

Parameters in all cases: scale not given: direction of the effect not stated beside the values
The target of experiment [1] is Protein translocase subunit SecA (Escherichia coli (strain K12)) (UniProt P10408). Briefly: Assay to Identify E. coli SecA ATPase Inhibitors. The note with it: 30 µM. It is filed as functional.
Experiment [2] deals with T1, Ubiquitin-activating enzyme e1, putative (Leishmania donovani (strain BPK282A1)) (UniProt E9BSI1).
T1 sequence (whole entry): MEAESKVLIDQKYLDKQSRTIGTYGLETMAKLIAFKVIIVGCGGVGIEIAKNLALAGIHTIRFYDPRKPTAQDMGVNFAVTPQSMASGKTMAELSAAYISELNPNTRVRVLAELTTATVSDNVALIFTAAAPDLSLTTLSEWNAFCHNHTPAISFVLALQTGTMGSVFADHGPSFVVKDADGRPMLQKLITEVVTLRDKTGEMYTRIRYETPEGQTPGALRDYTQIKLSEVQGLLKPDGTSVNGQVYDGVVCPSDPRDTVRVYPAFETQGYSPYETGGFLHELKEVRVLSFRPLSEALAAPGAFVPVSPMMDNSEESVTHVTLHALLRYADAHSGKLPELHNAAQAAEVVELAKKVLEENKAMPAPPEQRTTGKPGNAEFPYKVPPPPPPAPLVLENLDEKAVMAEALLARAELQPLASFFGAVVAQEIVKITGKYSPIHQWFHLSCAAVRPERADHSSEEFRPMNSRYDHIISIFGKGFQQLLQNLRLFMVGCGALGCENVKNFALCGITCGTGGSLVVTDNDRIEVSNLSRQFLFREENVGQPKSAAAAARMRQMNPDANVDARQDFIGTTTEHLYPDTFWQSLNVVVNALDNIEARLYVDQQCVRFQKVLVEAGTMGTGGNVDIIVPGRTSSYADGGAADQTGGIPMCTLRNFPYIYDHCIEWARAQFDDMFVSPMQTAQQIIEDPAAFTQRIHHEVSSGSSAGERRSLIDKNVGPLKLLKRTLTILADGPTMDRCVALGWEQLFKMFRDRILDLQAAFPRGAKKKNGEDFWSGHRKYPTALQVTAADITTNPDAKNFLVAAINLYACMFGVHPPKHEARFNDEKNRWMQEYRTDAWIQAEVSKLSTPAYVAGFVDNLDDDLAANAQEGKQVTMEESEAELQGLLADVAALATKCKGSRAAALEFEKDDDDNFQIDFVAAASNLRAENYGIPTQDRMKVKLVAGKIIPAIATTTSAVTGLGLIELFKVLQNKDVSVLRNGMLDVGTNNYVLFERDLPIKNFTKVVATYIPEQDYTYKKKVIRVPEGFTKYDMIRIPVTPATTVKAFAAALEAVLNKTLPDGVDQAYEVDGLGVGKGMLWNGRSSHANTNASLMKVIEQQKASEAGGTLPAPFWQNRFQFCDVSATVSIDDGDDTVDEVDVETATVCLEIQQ
Kind of experiment: Leishmania donovani Ubiquitin Activating Enzyme (LdE1). The note with it: 30 µM. It is filed as functional.

Experiment [3] addresses T2, Aspartate--tRNA(Asp/Asn) ligase (Mycobacterium tuberculosis (strain ATCC 25618 / H37Rv)) (UniProt P9WFW3).
T2 sequence (whole entry): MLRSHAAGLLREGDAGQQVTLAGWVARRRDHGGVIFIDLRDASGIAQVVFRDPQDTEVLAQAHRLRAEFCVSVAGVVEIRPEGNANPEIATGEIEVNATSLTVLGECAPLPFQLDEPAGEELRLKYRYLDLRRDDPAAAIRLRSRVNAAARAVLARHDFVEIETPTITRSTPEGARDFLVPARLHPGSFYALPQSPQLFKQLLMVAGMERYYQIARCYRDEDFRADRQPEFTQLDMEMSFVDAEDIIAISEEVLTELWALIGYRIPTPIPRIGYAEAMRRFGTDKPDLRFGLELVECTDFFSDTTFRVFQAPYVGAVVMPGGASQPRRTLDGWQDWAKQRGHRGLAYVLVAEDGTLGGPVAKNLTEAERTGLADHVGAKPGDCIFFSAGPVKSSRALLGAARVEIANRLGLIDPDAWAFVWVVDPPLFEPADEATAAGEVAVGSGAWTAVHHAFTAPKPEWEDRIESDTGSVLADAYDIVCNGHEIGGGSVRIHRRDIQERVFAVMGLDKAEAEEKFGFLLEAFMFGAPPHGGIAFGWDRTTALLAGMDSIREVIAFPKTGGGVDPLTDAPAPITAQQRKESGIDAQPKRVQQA
Briefly: Assay for Asp RNA synthetase-1 from Mycobacterium tuberculosis. It is filed as functional. The following applies: 30 µM.

The target in experiment [4] is AMP-activated protein kinase, AMPK (Homo sapiens) (UniProt P54646+O43741+P54619+Q9UGJ0+Q9Y478+Q13131+Q9UGI9). Briefly: AMP-dependent Kinase enzyme assay. An in vitro enzyme assay that detects ADP turnover that is directly proportional to AMPK activity. This uses naive AMPK that is activated during the assay with MK-8722. It is filed as functional. The note with it: 30 µM.

Experiment [5] deals with Sialic acid-binding Ig-like lectin 9 (Homo sapiens) (UniProt Q9Y336). Kind of experiment: Hs-Siglec9 ALPHAscreen SOP 20170721. The note with it: 10 µM. A general note: Bead proximity is the source of the signal in Alpha formats.
The next experiment concerns Trypanosoma cruzi. Kind of experiment: Trypanosoma cruzi phosphomannomutase and mannose-1-phosphate guanylyltransferase assay. It is filed as functional. The following applies: 10 µM.
Experiment [6] has as its target T3, Arginase-2, mitochondrial (Homo sapiens) (UniProt P78540).
T3 sequence (whole entry): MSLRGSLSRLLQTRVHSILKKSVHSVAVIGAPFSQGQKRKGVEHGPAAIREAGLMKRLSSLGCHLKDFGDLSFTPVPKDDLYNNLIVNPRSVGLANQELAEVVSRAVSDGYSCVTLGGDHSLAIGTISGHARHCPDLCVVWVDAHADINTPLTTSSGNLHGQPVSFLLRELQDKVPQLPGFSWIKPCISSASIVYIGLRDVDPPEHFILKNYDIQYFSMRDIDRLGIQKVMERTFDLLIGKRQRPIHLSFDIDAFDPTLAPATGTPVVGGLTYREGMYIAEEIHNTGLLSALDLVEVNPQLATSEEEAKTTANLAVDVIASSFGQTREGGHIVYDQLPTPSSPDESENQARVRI
Briefly: in vitro enzyme assay to detect the production of urea directly proportional to the activity of Arginase II. Also: in the data most compounds retested in dose-response had high values. It counts as functional. The note with it: 33.3 µM.

The target in experiment [7] is T4, Proteasome subunit beta (Trypanosoma cruzi) (UniProt O96673).
T4 sequence (whole entry): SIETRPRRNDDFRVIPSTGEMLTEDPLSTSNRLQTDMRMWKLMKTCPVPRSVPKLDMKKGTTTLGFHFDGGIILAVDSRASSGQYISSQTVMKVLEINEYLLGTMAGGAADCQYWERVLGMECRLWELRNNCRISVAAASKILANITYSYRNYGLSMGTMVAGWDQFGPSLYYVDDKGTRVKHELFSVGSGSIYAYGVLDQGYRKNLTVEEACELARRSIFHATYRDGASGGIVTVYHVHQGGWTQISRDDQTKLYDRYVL
Briefly: Trypanosoma cruzi proteasome chymotrypsin-like activity (TcProtChymo) assay. Also: in the data most compounds retested in dose-response had high values. It counts as functional. The following applies: 9.37 µM.

The species entered for another experiment is Homo sapiens. Briefly: To identify inhibition of the IFN signalling (Jak-Stat) pathway via expression of an eGFP reporter gene under the control of an IFN-stimulated response element (ISRE) containing MxA promoter. It is filed as functional. The following applies: 30 µM.
Experiment [8] deals with Shiga toxin 2 (Escherichia coli O157:H7) (UniProt P09385+P09386). Kind of experiment: E. coli 0.157:H7 Shiga Toxin SOP - stx2 screening assay. It is filed as functional. The following applies: 30 µM.
The target of experiment [9] is T5, Tyrosyl-tRNA synthetase, putative (Trypanosoma cruzi (strain CL Brener)) (UniProt Q4DSP6).
T5 sequence (whole entry): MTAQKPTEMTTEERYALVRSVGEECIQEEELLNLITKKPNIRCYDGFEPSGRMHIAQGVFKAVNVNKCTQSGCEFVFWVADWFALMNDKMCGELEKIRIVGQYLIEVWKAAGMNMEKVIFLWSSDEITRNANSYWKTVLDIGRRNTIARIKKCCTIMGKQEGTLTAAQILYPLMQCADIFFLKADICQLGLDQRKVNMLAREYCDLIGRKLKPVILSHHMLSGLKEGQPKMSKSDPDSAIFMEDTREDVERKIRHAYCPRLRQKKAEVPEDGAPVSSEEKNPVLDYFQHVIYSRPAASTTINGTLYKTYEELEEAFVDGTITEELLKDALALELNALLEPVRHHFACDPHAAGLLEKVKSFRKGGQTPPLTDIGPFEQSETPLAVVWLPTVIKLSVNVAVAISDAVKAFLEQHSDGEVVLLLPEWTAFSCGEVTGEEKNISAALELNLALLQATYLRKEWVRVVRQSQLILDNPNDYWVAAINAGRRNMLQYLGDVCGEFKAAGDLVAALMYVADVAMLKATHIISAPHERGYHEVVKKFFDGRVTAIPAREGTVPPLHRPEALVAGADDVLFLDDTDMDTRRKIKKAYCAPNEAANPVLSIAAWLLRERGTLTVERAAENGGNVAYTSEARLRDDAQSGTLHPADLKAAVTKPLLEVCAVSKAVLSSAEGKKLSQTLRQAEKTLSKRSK
Briefly: Trypanosoma cruzi tyrosyl tRNA synthetase (TcYRS) _High Tyrosine SOP. Also: in the data most compounds retested in dose-response had high values. It is filed as functional. The note with it: 30 µM.

The target of experiment [10] is T5, Tyrosyl-tRNA synthetase, putative (Trypanosoma cruzi (strain CL Brener)). Kind of experiment: Trypanosoma cruzi tyrosyl tRNA synthetase (TcYRS) SOP. It is filed as functional. The note with it: 30 µM.
In experiment [11] the target is Chromo domain-containing protein 1 (Saccharomyces cerevisiae (strain ATCC 204508 / S288c) (Baker's yeast)) (UniProt P32657). Kind of experiment: ScCHD-1 Enzyme Inhibition Assay. Also: in the data most compounds retested in dose-response had high values. It is filed as functional. The note with it: 30 µM.
Chromo domain-containing protein 1 (Saccharomyces cerevisiae (strain ATCC 204508 / S288c) (Baker's yeast)), sequence (P32657 whole entry, the tested form may be a part): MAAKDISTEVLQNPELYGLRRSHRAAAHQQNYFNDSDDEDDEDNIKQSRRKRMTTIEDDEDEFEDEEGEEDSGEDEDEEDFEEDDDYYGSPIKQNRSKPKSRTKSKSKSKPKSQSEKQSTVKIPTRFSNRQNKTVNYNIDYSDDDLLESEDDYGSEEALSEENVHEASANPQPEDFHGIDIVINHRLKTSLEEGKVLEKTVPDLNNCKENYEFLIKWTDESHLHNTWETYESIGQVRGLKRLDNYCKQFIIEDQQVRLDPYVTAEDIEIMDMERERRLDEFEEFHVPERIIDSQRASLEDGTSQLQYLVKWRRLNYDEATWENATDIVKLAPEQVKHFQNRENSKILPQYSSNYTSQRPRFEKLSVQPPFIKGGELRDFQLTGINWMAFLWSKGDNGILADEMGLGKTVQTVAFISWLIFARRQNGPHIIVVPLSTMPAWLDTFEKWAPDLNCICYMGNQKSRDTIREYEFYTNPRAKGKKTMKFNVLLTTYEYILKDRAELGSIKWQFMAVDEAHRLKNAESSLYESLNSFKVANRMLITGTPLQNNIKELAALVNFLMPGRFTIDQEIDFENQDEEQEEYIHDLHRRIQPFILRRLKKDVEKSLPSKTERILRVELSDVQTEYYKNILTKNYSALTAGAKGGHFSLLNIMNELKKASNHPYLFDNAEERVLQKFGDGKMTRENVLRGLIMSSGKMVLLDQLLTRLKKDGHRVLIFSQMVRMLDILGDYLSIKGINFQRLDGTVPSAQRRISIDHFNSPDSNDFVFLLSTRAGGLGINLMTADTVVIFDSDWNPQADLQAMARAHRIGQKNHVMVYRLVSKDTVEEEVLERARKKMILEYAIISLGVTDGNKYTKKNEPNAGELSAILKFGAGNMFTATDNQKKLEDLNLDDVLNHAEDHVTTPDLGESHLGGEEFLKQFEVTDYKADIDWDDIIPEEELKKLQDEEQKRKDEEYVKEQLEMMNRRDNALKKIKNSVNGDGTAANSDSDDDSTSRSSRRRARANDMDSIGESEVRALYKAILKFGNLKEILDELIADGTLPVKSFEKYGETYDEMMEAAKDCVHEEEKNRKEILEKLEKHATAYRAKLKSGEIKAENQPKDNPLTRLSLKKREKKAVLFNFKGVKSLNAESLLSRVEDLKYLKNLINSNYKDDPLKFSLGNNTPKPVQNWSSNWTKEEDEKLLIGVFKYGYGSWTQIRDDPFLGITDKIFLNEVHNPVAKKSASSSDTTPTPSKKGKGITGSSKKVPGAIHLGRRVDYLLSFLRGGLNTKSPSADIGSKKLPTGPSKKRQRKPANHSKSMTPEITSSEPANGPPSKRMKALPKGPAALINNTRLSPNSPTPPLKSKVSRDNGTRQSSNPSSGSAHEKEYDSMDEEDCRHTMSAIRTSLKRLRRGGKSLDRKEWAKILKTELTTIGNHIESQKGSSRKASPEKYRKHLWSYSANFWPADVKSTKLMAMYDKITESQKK

Protein translocase subunit SecA (Escherichia coli (strain K12)), sequence (P10408 whole entry): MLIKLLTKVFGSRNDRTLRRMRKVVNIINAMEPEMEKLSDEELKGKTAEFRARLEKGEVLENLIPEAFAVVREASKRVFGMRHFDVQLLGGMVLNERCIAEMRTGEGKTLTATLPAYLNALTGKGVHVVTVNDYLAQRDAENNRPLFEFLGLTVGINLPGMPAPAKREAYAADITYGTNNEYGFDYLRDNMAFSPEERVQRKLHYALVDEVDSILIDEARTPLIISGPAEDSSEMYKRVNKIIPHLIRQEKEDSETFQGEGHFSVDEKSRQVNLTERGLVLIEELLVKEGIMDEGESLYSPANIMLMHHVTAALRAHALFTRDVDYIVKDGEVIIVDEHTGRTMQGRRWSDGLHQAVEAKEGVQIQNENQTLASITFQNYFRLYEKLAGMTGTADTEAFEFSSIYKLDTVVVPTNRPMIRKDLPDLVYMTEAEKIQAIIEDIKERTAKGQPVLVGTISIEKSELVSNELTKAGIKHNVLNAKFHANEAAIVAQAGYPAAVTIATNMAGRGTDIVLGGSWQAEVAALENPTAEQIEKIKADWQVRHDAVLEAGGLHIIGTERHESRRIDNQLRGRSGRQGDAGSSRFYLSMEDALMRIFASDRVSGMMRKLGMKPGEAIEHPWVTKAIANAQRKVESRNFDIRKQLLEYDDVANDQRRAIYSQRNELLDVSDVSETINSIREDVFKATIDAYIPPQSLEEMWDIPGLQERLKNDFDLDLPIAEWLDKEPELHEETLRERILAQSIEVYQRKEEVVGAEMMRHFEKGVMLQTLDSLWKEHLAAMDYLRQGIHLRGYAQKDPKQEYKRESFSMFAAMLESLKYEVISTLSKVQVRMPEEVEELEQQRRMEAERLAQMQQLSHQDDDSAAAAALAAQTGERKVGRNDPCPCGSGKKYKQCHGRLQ
Sialic acid-binding Ig-like lectin 9 (Homo sapiens), sequence (Q9Y336 whole entry): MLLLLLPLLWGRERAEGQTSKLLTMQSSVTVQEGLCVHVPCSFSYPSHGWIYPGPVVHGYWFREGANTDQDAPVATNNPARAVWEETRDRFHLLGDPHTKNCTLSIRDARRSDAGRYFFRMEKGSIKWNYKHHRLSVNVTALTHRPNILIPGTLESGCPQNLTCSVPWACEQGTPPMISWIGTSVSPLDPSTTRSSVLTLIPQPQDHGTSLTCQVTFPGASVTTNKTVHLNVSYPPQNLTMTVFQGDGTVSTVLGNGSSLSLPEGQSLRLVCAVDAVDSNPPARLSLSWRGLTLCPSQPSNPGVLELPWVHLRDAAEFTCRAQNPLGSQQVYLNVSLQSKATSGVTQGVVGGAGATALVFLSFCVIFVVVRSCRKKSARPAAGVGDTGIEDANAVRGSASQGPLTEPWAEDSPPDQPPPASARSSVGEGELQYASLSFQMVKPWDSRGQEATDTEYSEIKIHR

With `Cc1nc(CN2CCOCC3(CCN(c4ncccn4)C3)C2)cs1` (configuration not stated), the Percent Effect is -4.37% in experiment [1]; 10.8% in experiment [2]; 2.24% in [3]; 2.91% in experiment [4]; -0.742% in experiment [5]; 1.17% with Trypanosoma cruzi. The Percent Effect in experiment [6] was 3.75%; in experiment [7] it was 6.68%; in the experiment filed under Homo sapiens it was -5.73%; in [8], -14.6%; in [9], 13.9%; in [10], 11%. For the same compound, the Percent Effect in experiment [11] was -4.52%.
Consider `O[C@@]1(c2ccccn2)CC[C@H]2CN(Cc3cccc(Cl)c3Cl)C[C@H]21`, for which the Percent Effect was -3.54% in experiment [1]; 1.35% in [2]; -0.73% in experiment [3]; 14.3% in experiment [4]; -0.828% in [5]; -3.95% in the experiment on Trypanosoma cruzi. Further, the Percent Effect was -1.62% in [6]; -0.468% in experiment [7]; 25.8% in the experiment listed under Homo sapiens; 23.9% in experiment [8]; 2.15% in experiment [9]; 6.49% in [10]. Besides, the Percent Effect in experiment [11] was -8.09%.
Turning to `COc1ccccc1OCC(=O)N1CCN(Cc2noc(C)n2)CC1`, the Percent Effect in [1] is -5.45%; in experiment [2], 13.5%; in experiment [3] it was 3.51%; in experiment [4], -4.95%; in experiment [5], 22%; in the experiment on Trypanosoma cruzi, 5.96%. In addition, the Percent Effect in [6] stood at 5.21%; in experiment [7] it was 6.09%; in the experiment filed under Homo sapiens, 2.23%; in [8], 3.27%; in experiment [9] it was 4.3%; in experiment [10], 13.6%. Also, the Percent Effect in experiment [11] is -7.11%.
With `CN1CCC2(COCc3cnc(N4CCOCC4)nc32)C1` (configuration not stated), the Percent Effect in experiment [1] was -1.86%; in experiment [2] it was -1.33%; in experiment [3], -1.51%; in experiment [4] it was 5.52%; in experiment [5], 4.35%; in the experiment on Trypanosoma cruzi it was -1.18%. Besides, the Percent Effect is -0.528% in [6]; 5.36% in [7]; -2.62% in the experiment listed under Homo sapiens; -6.09% in experiment [8]; 0% in experiment [9]; -5.13% in [10]. Further, in [11], the Percent Effect is -1.41%.

For the origin of these results see ChEMBL document CHEMBL3988442, “University of Dundee, Small-Polar-MMV Screening Library” (2021).
